# In PubChem BioAssay AID651710 (Broad Institute, 2012):
# Where “and” joins values, the source holds several entries; their conditions need not be identical. Equal values may be shown once. Among all 360,000 compounds or so, about 1,600 (0.44%) were called active. The full list was thinned out, with actives kept by preference. Unmarked numbers belong to inactive results.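 Rule for the calls: active = every replicate showing at least 50% inhibition; inconclusive = mean inhibition at least 50% but not in every replicate; inactive = the rest.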
# Molecular target: DNA repair protein RAD52 homolog (Homo sapiens) (UniProt P43351)
# Assay: blockers of RAD52 strand annealing activity – biochemical, FRET, single point, set 2, primary screen (AID 651710)
# Details: recombinant RAD52 DNA annealing, FRET fluorescence; at 18.7 µM; stronger effect = higher value
# Sequence of DNA repair protein RAD52 homolog (Homo sapiens) (P43351 whole entry, looked up): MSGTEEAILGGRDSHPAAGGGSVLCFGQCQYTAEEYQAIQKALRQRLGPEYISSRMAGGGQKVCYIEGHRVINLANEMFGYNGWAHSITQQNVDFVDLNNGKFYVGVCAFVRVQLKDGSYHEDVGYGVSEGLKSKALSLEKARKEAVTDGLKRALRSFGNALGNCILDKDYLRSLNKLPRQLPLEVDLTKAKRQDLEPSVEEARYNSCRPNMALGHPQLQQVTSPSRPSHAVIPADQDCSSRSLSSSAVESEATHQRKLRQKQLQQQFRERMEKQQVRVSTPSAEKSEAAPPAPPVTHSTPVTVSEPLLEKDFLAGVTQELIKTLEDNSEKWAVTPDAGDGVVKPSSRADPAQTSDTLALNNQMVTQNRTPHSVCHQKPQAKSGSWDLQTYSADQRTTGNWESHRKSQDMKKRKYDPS
row,Compound,inhibition
1,COc1cccc(NC(=O)Nc2ccc3c(c2)C(=O)N(C)C[C@H](OC)[C@@H](C)CN[C@@H](C)CO3)c1,45.9%
2,CO[C@@H]1CN(C)C(=O)c2cc(NC(=O)Nc3ccc4c(c3)OCO4)ccc2OC[C@@H](C)NC[C@@H]1C,-75.6%
3,COc1ccc2c3c([nH]c2c1)[C@H](CO)N(C(=O)c1ccccc1)CC31CCN(S(=O)(=O)c2cccs2)CC1,2.57%
4,CC(=O)c1cccc(-c2cnc3c(NC=O)cc(-c4ccccc4Oc4ccccc4)cn23)c1,-29.2%
5,Cc1cc(C)c2nc3nc(C)cc(C)c3c(N)c2c1,91% (active)
6,C=CCNC(=O)[C@H]1[C@@H]2C(=O)O[C@@H](c3ccccc3)[C@@H](c3ccccc3)N2[C@@H](c2ccccc2OCCO)[C@]12C(=O)N(C(=O)OCCOC)c1ccc(C#Cc3ccc(OC)cc3)cc12,-0.136%
7,CN(C)CCNC(=O)c1cccc(-c2cnc3c(NC=O)cc(-c4cccc(C(F)(F)F)c4)cn23)c1,67% (active)
8,C[C@@H]1CCCCO[C@H](CN(C)Cc2ccc(C(F)(F)F)cc2)[C@H](C)CN([C@H](C)CO)C(=O)c2cc(NC(=O)Nc3ccc(F)cc3)ccc2O1,-10%
9,COc1ccc(NC(=O)N(C)C[C@@H]2Oc3c(NS(=O)(=O)c4ccc(OC)cc4)cccc3C(=O)N([C@H](C)CO)C[C@@H]2C)cc1,-3.75%
10,CC1=NNC(=O)C1CCC(=O)N/N=C\c1ccc(Cl)c(Cl)c1 (stereo not given),-0.875%
11,CN(C)CC#Cc1ccc([C@H]2[C@H](CO)N3CCCCN(CC4CC4)C[C@@H]23)cc1,65.4% (active)
12,COc1ccc(NC(=O)Nc2ccc3c(c2)OC[C@@H](C)NC[C@@H](C)[C@H](OC)CN(C)C3=O)cc1,-1.22%
13,COCCNC(=O)C[C@@H]1C[C@@H]2c3cc(NC(=O)Nc4ccc(C(F)(F)F)cc4)ccc3O[C@@H]2[C@@H](CO)O1,1.63%
14,Cc1cc(N2CCN(C)CC2)nc2ccc(NC(=S)N3CCOCC3)cc12,46.4%
15,COc1ccc(S(=O)(=O)Nc2ccc3c(c2)C(=O)N([C@H](C)CO)C[C@@H](C)[C@H](CN(C)Cc2ccccc2)O3)cc1,12.7%
16,C[C@@H]1CN([C@H](C)CO)C(=O)CCCn2cc(nn2)CO[C@H]1CN(C)C(=O)Nc1ccc(N2CCCCC2)cc1,-12.3% and -1.13% and -23.2%
17,CCC1Oc2ccccc2N(CC(=O)NCCCN2CCN(CC)CC2)C1=O (stereo not given),-5.96%
18,O=C(Cc1ccccc1)N1CC[C@@H]2[C@H](CO)Nc3ccc(-c4ccccc4)cc3[C@@H]21,-10.7%
19,c1ccc2cc3c(NCCN4CCOCC4)ccnc3cc2c1,79% (active)
20,CCC1CCCCN1CCCNC(=O)c1cc2c(Cl)nc3ccccc3c2s1 (stereo not given),64.2% (active)
21,COCCNc1nc(NCc2ccc(NC(C)=O)cc2)c2sccc2n1,-6.25%
22,S=C(NCCCc1cnc[nH]1)NCCCN(Cc1ccc(Cl)c(Cl)c1)c1ccc(Br)cn1,-1.73%
23,CCN(CC)CCOc1ccc2c(c1)C(=NNC(=O)c1ccccn1)c1cc(OCCN(CC)CC)ccc1-2,108% (active)

row,Compound,inhibition
1,O=C1O[C@@H](c2ccccc2)[C@@H](c2ccccc2)N2[C@@H](c3ccccc3OCCO)[C@]3(C(=O)Nc4ccc(C#CC5(O)CCCCCC5)cc43)[C@@H](C(=O)N3CCCCCCC3)[C@H]12,6.97%
2,COc1cccc(S(=O)(=O)Nc2ccc3c(c2)[C@@H]2C[C@@H](CC(=O)NCc4ccc(Cl)cc4)O[C@H](CO)[C@@H]2O3)c1,10.3%
3,C[C@@H](O)C#Cc1ccc([C@H]2[C@@H](CO)N3CCCCN(CC4CC4)C[C@@H]23)cc1,-24.5%
4,CC(=O)Nc1ccc(Nc2c3ccccc3nc3ccccc23)cc1,91.2% (active)
5,COc1cccc(CN2[C@H](CO)[C@@H]3c4ccccc4N(C(=O)c4ccncc4)C[C@@H]32)c1,-8.72%
6,O=C(C1CCCC1)N1[C@H](CO)[C@@H](c2ccccc2)C12CN(CCC(F)(F)F)C2,6.31%
7,CN1C(=O)c2cc(NC(=O)C3CCOCC3)ccc2OC[C@@H]2O[C@H](CC(=O)NCc3ccccc3F)CC[C@H]21,-6.2%
8,COc1cccc2sc(N(CCCN(C)C)C(=O)C(c3ccccc3)c3ccccc3)nc12,56.2% (active)
9,Cc1cccc(NC(=S)NC23CN4CN(CN(C4)C2)C3)c1,82.8% (active)
10,C[C@H]1CN([C@@H](C)CO)S(=O)(=O)c2ccc(-c3ccccc3)cc2O[C@H]1CN(C)C(=O)CC1CC1,5.01%
11,CC=Cc1ccc2n(c1=O)C[C@@H]1[C@@H](CO)[C@H](C(=O)NCC)[C@H]2N1CCC(F)(F)F (mixture of isomers),75.5% (active)
12,Cc1ccccc1S(=O)(=O)NCC[C@@H]1CC[C@@H](NS(=O)(=O)c2ccccc2C)[C@@H](CO)O1,-0.528%
13,Cc1cccc(C)c1OCCN1CCOCC1,-1.02%
14,Cn1cnc(S(=O)(=O)N[C@H]2C=C[C@H](CC(=O)NCC3CCCCC3)O[C@@H]2CO)c1,2.08%
15,CCCN(C)C[C@H]1Oc2cc(C#CC3CCCC3)ccc2S(=O)(=O)N([C@H](C)CO)C[C@@H]1C,-63.3%
16,CCN(CC(=O)Nc1ccc(NC(C)=O)cc1)C(=O)C1CC(=O)N(c2ccc3c(c2)OCCO3)C1 (stereo not given),74.7% (active)
17,Cc1c(CCO)sc[n+]1CC(=O)OC12CC3CC(CC(C3)C1)C2,9.07%
18,CO[C@H](CN(C)S(=O)(=O)c1ccc(C)cc1)[C@@H](C)CN(Cc1ccccc1Cl)[C@@H](C)CO,-2.08%
19,COc1ccc(N(Cc2ccc(N(C)C)cc2)C(=O)c2ccc(S(C)(=O)=O)cc2)cc1,2.51%
20,O=C(C1CCC1)N1C[C@@H]2N[C@H](C1)C2c1ccc(-c2cncnc2)cc1 (stereo not given in full),17.7%
21,C[C@H](CO)N1C[C@H](C)[C@H](CN(C)S(=O)(=O)c2cn(C)cn2)Oc2c(NC(=O)c3ccc(-c4nccs4)cc3)cccc2C1=O,7.43%
22,Cn1c(=O)n(C)c2cc(C(=O)Nc3ccc(Br)cc3)ccc21,-11.5%
